# Experiments:
# [1] = molecular target: Calcium/calmodulin-dependent protein kinase type II subunit alpha (Homo sapiens) (UniProt Q9UQM7); settings: at 1 µM;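 note: reported value is a mean percent inhibition of CAMK2A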
# [2] = molecular target: Calcium/calmodulin-dependent protein kinase type II subunit delta (Homo sapiens) (UniProt Q13557); settings: at 0.1 µM
# [3] = molecular target: Calcium/calmodulin-dependent protein kinase type II subunit delta (Homo sapiens) (UniProt Q13557); settings: at 1 µM
# [4] = molecular target: T1, Calcium/calmodulin-dependent protein kinase type IV (Homo sapiens) (UniProt Q16566); settings: at 0.1 µM
# T1 sequence (whole entry): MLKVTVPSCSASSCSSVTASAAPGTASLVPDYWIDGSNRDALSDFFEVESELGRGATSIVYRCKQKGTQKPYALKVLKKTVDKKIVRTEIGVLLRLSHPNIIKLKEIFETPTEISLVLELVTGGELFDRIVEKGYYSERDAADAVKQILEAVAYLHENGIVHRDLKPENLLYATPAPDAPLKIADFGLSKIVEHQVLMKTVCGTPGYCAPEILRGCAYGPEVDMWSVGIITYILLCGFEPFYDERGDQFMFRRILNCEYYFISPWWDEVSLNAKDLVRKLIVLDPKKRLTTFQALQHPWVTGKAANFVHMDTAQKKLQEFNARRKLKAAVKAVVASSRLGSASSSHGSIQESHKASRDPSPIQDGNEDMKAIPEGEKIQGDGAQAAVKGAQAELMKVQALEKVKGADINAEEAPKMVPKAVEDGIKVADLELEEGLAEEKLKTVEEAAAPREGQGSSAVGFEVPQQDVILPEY
# [5] = molecular target: T1, Calcium/calmodulin-dependent protein kinase type IV (Homo sapiens); settings: at 1 µM
# [6] = molecular target: T2, Serine/threonine-protein kinase Chk1 (Homo sapiens) (UniProt O14757); settings: at 0.1 µM
# T2 sequence (whole entry): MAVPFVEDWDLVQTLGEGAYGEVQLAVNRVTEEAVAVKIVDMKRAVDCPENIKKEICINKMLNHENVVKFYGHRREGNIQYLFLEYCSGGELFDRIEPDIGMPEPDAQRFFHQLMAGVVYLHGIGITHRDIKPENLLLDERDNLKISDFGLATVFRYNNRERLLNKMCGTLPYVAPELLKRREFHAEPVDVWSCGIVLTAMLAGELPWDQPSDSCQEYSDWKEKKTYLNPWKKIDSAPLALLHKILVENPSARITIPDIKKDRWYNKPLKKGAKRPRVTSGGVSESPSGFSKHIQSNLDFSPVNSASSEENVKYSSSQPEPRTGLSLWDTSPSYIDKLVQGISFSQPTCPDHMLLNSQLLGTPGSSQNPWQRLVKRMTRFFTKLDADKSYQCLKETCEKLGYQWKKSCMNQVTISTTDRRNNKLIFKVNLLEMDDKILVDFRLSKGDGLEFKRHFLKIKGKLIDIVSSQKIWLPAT
# [7] = molecular target: T2, Serine/threonine-protein kinase Chk1 (Homo sapiens); settings: at 1 µM
# [8] = molecular target: Serine/threonine-protein kinase Chk2 (Homo sapiens) (UniProt O96017); settings: at 0.1 µM
# [9] = molecular target: Serine/threonine-protein kinase Chk2 (Homo sapiens) (UniProt O96017); settings: at 1 µM
# [10] = molecular target: Death-associated protein kinase 1 (Homo sapiens) (UniProt P53355); settings: at 0.1 µM
# [11] = molecular target: Death-associated protein kinase 1 (Homo sapiens) (UniProt P53355); settings: at 1 µM
# [12] = molecular target: T3, Serine/threonine-protein kinase DCLK2 (Homo sapiens) (UniProt Q8N568); settings: at 0.1 µM
# T3 sequence (whole entry): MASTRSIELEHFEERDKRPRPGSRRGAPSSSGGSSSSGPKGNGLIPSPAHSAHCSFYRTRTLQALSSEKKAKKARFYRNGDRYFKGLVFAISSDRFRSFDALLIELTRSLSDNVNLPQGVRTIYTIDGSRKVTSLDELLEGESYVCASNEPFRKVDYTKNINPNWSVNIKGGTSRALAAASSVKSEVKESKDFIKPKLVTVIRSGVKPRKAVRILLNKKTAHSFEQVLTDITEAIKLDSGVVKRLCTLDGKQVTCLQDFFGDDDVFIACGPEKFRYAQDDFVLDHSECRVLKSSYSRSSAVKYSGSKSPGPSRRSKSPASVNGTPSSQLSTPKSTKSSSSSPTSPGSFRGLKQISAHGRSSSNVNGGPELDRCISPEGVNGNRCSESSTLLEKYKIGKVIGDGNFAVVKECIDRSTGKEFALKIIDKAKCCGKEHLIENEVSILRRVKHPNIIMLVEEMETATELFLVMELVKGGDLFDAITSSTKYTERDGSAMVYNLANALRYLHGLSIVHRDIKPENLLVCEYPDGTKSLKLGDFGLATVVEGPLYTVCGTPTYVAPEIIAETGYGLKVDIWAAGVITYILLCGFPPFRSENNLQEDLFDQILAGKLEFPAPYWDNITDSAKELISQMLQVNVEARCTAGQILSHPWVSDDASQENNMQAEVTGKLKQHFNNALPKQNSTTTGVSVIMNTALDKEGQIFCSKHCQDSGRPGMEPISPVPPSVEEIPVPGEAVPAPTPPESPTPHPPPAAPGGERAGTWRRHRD
# [13] = molecular target: T3, Serine/threonine-protein kinase DCLK2 (Homo sapiens); settings: at 1 µM
# [14] = molecular target: MAP kinase-activated protein kinase 2 (Homo sapiens) (UniProt P49137); settings: at 0.1 µM
# [15] = molecular target: MAP kinase-activated protein kinase 2 (Homo sapiens) (UniProt P49137); settings: at 1 µM
# [16] = molecular target: MAP kinase-activated protein kinase 3 (Homo sapiens) (UniProt Q16644); settings: at 0.1 µM
# [17] = molecular target: MAP kinase-activated protein kinase 3 (Homo sapiens) (UniProt Q16644); settings: at 1 µM
# [18] = molecular target: Serine/threonine-protein kinase MARK1 (Homo sapiens) (UniProt Q9P0L2); settings: at 0.1 µM
# [19] = molecular target: Serine/threonine-protein kinase MARK1 (Homo sapiens) (UniProt Q9P0L2); settings: at 1 µM
# [20] = molecular target: MAP/microtubule affinity-regulating kinase 3 (Homo sapiens) (UniProt P27448); settings: at 0.1 µM;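 note: mean percent inhibition of MARK3 kinase activity, measured within the GSK PKIS screening panel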
# MAP/microtubule affinity-regulating kinase 3 (Homo sapiens), sequence (P27448 whole entry, looked up): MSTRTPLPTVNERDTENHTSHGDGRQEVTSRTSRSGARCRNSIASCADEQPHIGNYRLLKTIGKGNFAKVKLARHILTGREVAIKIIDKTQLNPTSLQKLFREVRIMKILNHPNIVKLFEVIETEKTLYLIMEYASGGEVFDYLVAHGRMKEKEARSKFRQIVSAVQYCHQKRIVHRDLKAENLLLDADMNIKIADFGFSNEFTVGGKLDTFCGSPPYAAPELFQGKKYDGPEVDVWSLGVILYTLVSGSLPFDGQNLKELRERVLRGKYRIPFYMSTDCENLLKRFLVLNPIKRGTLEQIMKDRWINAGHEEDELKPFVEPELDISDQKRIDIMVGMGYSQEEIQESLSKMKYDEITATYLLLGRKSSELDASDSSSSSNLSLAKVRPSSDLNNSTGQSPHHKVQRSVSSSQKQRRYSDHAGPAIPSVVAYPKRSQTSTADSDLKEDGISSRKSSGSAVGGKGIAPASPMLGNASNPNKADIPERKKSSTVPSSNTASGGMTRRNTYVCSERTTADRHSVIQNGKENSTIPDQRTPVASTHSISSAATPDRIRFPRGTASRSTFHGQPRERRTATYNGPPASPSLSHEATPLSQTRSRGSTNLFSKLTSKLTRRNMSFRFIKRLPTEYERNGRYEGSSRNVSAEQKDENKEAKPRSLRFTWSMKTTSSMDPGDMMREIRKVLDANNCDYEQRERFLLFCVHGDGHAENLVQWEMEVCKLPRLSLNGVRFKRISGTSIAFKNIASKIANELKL
# Calcium/calmodulin-dependent protein kinase type II subunit alpha (Homo sapiens), sequence (Q9UQM7 whole entry): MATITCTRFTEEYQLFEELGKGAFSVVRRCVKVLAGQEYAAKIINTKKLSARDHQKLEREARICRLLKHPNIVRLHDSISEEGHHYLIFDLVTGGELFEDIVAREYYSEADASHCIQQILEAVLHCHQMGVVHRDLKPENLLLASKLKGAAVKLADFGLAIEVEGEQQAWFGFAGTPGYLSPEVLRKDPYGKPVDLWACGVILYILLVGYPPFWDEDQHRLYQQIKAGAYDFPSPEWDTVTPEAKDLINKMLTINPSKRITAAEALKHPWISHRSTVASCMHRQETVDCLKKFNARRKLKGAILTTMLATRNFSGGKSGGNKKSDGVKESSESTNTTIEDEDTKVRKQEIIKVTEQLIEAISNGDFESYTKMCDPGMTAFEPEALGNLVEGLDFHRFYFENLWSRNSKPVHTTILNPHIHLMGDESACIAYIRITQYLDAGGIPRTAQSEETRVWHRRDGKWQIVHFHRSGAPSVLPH
# Serine/threonine-protein kinase MARK1 (Homo sapiens), sequence (Q9P0L2 whole entry, looked up): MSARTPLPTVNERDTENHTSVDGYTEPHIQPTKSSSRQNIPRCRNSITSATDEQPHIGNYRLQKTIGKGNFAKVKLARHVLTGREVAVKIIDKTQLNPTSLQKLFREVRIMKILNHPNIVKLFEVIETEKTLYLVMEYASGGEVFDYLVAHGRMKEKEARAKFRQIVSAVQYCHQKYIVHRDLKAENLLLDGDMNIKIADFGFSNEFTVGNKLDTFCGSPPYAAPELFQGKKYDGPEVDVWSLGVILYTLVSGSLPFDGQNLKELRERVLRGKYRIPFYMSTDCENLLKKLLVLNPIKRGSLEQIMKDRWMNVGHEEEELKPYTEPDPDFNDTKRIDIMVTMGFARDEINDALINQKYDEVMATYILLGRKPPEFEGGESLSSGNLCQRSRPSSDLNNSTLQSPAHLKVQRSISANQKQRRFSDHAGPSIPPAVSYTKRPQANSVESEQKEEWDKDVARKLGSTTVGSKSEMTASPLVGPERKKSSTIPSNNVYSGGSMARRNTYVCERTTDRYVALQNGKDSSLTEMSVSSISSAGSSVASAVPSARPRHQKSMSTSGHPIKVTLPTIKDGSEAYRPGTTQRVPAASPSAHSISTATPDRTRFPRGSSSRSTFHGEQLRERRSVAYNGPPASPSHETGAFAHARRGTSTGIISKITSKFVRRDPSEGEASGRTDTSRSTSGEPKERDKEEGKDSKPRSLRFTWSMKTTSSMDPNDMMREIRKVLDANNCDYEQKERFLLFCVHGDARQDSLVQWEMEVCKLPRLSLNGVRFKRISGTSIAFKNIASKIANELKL
# MAP kinase-activated protein kinase 3 (Homo sapiens), sequence (Q16644 whole entry, looked up): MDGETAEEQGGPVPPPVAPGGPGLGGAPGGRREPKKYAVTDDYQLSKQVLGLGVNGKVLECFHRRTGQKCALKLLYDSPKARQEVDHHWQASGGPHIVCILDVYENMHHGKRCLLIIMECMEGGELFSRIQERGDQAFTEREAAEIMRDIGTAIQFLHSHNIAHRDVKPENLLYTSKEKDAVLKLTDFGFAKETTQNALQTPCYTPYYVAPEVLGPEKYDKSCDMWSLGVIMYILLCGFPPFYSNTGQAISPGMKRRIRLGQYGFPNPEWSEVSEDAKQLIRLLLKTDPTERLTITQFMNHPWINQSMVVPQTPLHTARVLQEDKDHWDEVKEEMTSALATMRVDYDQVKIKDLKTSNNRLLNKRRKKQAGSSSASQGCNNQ
# Serine/threonine-protein kinase Chk2 (Homo sapiens), sequence (O96017 whole entry): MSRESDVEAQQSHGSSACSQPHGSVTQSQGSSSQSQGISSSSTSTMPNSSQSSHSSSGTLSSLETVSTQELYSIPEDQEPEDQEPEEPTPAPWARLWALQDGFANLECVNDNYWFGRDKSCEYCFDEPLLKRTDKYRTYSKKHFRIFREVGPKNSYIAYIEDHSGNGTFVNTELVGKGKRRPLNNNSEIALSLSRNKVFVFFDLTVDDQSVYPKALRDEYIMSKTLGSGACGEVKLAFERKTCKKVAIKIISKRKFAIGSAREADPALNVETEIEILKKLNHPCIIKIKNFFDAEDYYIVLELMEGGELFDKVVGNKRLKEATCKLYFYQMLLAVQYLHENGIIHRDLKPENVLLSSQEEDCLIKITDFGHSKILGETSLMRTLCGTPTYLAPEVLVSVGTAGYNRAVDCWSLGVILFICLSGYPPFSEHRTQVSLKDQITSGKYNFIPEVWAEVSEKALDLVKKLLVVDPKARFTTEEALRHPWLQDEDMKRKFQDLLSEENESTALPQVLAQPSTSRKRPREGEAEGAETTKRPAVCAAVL
# Death-associated protein kinase 1 (Homo sapiens), sequence (P53355 whole entry, looked up): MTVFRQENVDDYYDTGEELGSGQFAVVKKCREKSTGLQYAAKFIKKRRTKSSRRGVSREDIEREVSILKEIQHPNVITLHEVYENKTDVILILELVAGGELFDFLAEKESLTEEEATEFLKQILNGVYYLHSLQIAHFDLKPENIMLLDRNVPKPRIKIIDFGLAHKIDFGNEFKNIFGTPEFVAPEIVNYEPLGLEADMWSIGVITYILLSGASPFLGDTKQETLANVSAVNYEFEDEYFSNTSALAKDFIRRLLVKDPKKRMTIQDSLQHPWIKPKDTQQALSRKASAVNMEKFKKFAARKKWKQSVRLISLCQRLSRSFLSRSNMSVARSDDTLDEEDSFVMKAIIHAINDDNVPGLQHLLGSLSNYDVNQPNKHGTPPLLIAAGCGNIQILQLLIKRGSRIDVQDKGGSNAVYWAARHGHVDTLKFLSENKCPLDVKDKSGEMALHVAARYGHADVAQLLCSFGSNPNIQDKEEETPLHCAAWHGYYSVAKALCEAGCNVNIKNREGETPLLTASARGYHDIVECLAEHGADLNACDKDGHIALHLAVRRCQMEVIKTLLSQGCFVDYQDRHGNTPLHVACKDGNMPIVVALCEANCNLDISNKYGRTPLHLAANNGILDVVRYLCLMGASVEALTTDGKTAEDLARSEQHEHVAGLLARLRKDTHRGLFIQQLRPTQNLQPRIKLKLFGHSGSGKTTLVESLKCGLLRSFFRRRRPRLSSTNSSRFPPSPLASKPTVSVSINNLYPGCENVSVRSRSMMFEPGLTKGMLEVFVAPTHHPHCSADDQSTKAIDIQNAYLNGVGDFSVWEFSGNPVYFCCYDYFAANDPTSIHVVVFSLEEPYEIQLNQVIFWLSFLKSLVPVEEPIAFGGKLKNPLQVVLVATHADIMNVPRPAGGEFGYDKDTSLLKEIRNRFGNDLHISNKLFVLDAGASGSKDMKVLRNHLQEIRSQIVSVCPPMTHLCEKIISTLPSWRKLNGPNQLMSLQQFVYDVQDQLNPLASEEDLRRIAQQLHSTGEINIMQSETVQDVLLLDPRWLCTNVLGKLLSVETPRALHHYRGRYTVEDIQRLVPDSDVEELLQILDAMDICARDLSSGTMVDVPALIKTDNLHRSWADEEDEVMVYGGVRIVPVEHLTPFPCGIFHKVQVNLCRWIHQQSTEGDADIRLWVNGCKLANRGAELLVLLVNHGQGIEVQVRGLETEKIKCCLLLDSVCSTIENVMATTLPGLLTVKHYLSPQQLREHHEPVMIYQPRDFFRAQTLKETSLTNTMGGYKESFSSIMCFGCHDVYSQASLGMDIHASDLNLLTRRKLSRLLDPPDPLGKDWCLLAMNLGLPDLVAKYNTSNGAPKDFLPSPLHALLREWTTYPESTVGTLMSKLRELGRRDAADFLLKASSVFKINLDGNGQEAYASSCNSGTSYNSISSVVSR
# MAP kinase-activated protein kinase 2 (Homo sapiens), sequence (P49137 whole entry, looked up): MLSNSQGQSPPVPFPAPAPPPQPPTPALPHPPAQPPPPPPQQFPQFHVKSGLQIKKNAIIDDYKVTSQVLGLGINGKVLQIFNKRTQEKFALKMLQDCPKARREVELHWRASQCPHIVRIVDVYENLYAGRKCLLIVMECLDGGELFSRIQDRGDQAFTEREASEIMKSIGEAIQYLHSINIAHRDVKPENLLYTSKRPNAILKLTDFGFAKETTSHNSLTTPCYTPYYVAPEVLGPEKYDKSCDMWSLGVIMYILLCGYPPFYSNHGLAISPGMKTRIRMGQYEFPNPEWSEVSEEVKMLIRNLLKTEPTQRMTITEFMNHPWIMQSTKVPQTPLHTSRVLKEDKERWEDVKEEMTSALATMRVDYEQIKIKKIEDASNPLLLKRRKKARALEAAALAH
structure (smiles),measurement,setting,value
CN1CCC(n2cnc(-c3ccc(F)cc3)c2-c2ccnc(Nc3ccccc3)n2)CC1,inhibition,[1],1.68%
same,inhibition,[2],0.53%
same,inhibition,[3],2.35%
same,inhibition,[4],0.11%
same,inhibition,[5],1.45%
same,inhibition,[6],-0.4%
same,inhibition,[7],1.3%
same,inhibition,[8],1.2%
same,inhibition,[9],2.71%
same,inhibition,[10],2.63%
same,inhibition,[11],2.54%
same,inhibition,[12],0.09%
same,inhibition,[13],-4.09%
same,inhibition,[14],1%
same,inhibition,[15],0.41%
same,inhibition,[16],34.8%
same,inhibition,[17],36.9%
same,inhibition,[18],1.99%
same,inhibition,[19],4.86%
same,inhibition,[20],3.17%
Cc1ccc(O)cc1Nc1ccnc2cc(-c3ccccn3)ccc12,inhibition,[1],5.11%
same,inhibition,[2],4.51%
same,inhibition,[3],6.51%
same,inhibition,[4],-0.2%
same,inhibition,[5],0.26%
same,inhibition,[6],4.18%
same,inhibition,[7],4.5%
same,inhibition,[8],3.95%
same,inhibition,[9],5.81%
same,inhibition,[10],3.99%
same,inhibition,[11],5.29%
same,inhibition,[12],1.56%
same,inhibition,[13],2.1%
same,inhibition,[14],1.91%
same,inhibition,[15],1.68%
same,inhibition,[16],7.63%
same,inhibition,[17],19.4%
same,inhibition,[18],4.13%
same,inhibition,[19],6.28%
same,inhibition,[20],4.39%
Nc1nc(-c2ccc(F)cc2)c(-c2ccc3ncccc3n2)s1,inhibition,[1],4.65%
same,inhibition,[2],4.16%
same,inhibition,[3],4.81%
same,inhibition,[4],-0.44%
same,inhibition,[5],-0.24%
same,inhibition,[6],3.9%
same,inhibition,[7],5.94%
same,inhibition,[8],3.09%
same,inhibition,[9],4.06%
same,inhibition,[10],4.26%
same,inhibition,[11],4.25%
same,inhibition,[12],1.89%
same,inhibition,[13],1.19%
same,inhibition,[14],2.16%
same,inhibition,[15],1.53%
same,inhibition,[16],11.3%
same,inhibition,[17],24.6%
same,inhibition,[18],4.82%
same,inhibition,[19],7.14%
same,inhibition,[20],3.4%
CCN(CC)S(=O)(=O)c1ccc(OC)c(Nc2ncc(-c3ccccc3)o2)c1,inhibition,[1],6.08%
same,inhibition,[2],2.08%
same,inhibition,[3],8.27%
same,inhibition,[4],-0.4%
same,inhibition,[5],-1.66%
same,inhibition,[6],1.49%
same,inhibition,[7],2.79%
same,inhibition,[8],-0.98%
same,inhibition,[9],2.66%
same,inhibition,[10],4%
same,inhibition,[11],4.29%
same,inhibition,[12],2.03%
same,inhibition,[13],3.38%
same,inhibition,[14],2.65%
same,inhibition,[15],1.48%
same,inhibition,[16],1.95%
same,inhibition,[17],-0.47%
same,inhibition,[18],1.44%
same,inhibition,[19],2.58%
same,inhibition,[20],-0.45%
CC(C)(CO)CNC(=O)c1ccc2c(c1)/C(=N/Nc1ccc(S(N)(=O)=O)cc1)C(=O)N2,inhibition,[1],4.28%
same,inhibition,[2],0.61%
same,inhibition,[3],12.2%
same,inhibition,[4],0.55%
same,inhibition,[5],-0.51%
same,inhibition,[6],0.39%
same,inhibition,[7],-3.69%
same,inhibition,[8],-0.89%
same,inhibition,[9],5.93%
same,inhibition,[10],-0.17%
same,inhibition,[11],0.07%
same,inhibition,[12],0.04%
same,inhibition,[13],1.76%
same,inhibition,[14],-0.45%
same,inhibition,[15],-1.03%
same,inhibition,[16],2.49%
same,inhibition,[17],2.07%
same,inhibition,[18],10.3%
same,inhibition,[19],52.5%
same,inhibition,[20],5.88%
Fc1ccc(-c2nn3ccccc3c2-c2ccncc2)cc1,inhibition,[1],0.25%
same,inhibition,[2],0.43%
same,inhibition,[3],2.99%
same,inhibition,[4],1.16%
same,inhibition,[5],1.98%
same,inhibition,[6],0.22%
same,inhibition,[7],-0.04%
same,inhibition,[8],-0.38%
same,inhibition,[9],0.19%
same,inhibition,[10],0.72%
same,inhibition,[11],0.99%
same,inhibition,[12],1.01%
same,inhibition,[13],-2.66%
same,inhibition,[14],0.22%
same,inhibition,[15],0%
same,inhibition,[16],14.4%
same,inhibition,[17],28.4%
same,inhibition,[18],1.76%
same,inhibition,[19],2.2%
same,inhibition,[20],1%

# Reference: ChEMBL document CHEMBL1961873, “Compounds: GSK PKIS; Assays: Nanosyn kinase panel” (2012)
